Compound activity (PubChem BioAssay)
An excerpt weighted towards active compounds, which were near 1.3% of everything screened.
RPL19A TOR yeast: yeast TOR pathway RPL19A-GFP modulation | actives 0.3% (n = 330,000) | percent response vs DMSO, % at 10 µM | S. cerevisiae RPL19A-GFP strain, flow cytometry, 3 h; active compounds read low;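 active = percent response vs DMSO below 50%; inconclusive = fewer than 70 events counted for the yeast strain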;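 note: median channel GFP fluorescence of the barcoded RPL19A-GFP strain; lower means less RPL19A-GFP as with rapamycin TOR inhibition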
MEP2 TOR yeast: modulators of TOR pathway MEP2-GFP in S. cerevisiae; AID 2016; actives 0.51% (n = 330,000); GFP response vs DMSO, % at 10 µM; S. cerevisiae MEP2-GFP strain, flow cytometry GFP, 3 h; 100% = DMSO control level;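 active = GFP response versus DMSO above a set limit, roughly screen mean plus 3 SD, cut at about 180% in these data; inconclusive = fewer than 70 cells counted for a yeast strain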;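 note: median GFP fluorescence of the barcode-gated MEP2-GFP cells per well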
CIT2 TOR yeast: alters CIT2-GFP fluorescence in TOR pathway yeast screen. S. cerevisiae CIT2-GFP strain, flow cytometry, 3 h; 100 means same as DMSO wells. GFP response vs DMSO, % at 10 µM. actives 0.065% (n = 320,000). AID 2029;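 active = GFP response relative to DMSO above a set limit, near the screen mean plus 3 SD, cut at about 150% in these data; inconclusive = Fewer than 70 cells measured for a yeast strain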;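 note: ratio of well median GFP fluorescence to mean of DMSO wells on the plate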
LAP4 TOR yeast: alters LAP4-GFP fluorescence in TOR pathway yeast screen. actives 0.34% (n = 320,000). GFP response vs DMSO, % at 10 µM. S. cerevisiae LAP4-GFP multiplex, flow cytometry GFP, 3 h; median GFP as percent of DMSO wells;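 active = GFP response vs DMSO above a set limit, about the screen mean plus 3 SD, cut at about 150% in these data; inconclusive = under 70 cell events counted for the yeast strain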
AGP1-GFP MLPCN: yeast TOR pathway AGP1-GFP modulation; actives 0.02% (n = 320,000); S. cerevisiae AGP1-GFP multiplex flow cytometry, 3 h; GFP as percent of DMSO wells; GFP response vs DMSO, % at 10 µM; AID 2066;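 active = GFP response relative to DMSO above a set limit, near screen average plus 3 SD, cut at about 150% in these data; inconclusive = fewer than 70 cells counted for the yeast strain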;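 note: median GFP channel fluorescence of the gated AGP1 strain per well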
Efflux pump inh: blocks antifungal efflux pumps in multiplex yeast assay | S. cerevisiae Candida pump triplex, Nile Red efflux | inhibition, % at 10 µM | actives 0.44% (n = 330,000) | AID 485275;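 active = plate passing quality check with inhibition over a set limit, or well fluorescence over plate mean plus 4 SD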;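 note: Nile Red retained in pooled yeast measured as flow cytometry median fluorescence; higher means more Nile Red kept so more efflux inhibition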
Large screens that a line does not name were inactive; [ ] = remark or other dose.

O=C(NC(Cc1ccccc1)C(=O)O)/C(=C\c1ccc(F)cc1)NC(=O)c1ccco1 (configuration not stated)	none
CCc1ccccc1NC(=O)NNC(=O)CCc1ccc(OC)cc1	AGP1-GFP MLPCN inconclusive
CC(C(=O)Nc1ccc(F)cc1Cl)N(C)CCOc1ccccc1 (configuration not stated)	none
O=C(Nc1ccccc1-c1nnc(SCc2ccccc2)o1)c1ccccc1	none
CC(=O)C1=C(O)C(=O)N(CCC(=O)O)C1c1cccc(F)c1 (configuration not stated)	MEP2 TOR yeast 200[may fluoresce violet], CIT2 TOR yeast inconclusive
COC(=O)c1c(NC(=O)C(C)C)sc(C(=O)N2CCOCC2)c1C	none
Oc1ccc(-c2csc(-c3cccnc3)n2)cc1O	none
Cc1cc(NC(=O)c2ccco2)sc1C	none
O=c1cc(O)nc(SCc2ccc(Cl)cc2)[nH]1	MEP2 TOR yeast 352[may fluoresce violet], CIT2 TOR yeast inconclusive
OC1(c2ccc(F)cc2)CSC(=Nc2cccnc2)N1Cc1ccco1 (configuration not stated)	LAP4 TOR yeast 197
Nc1ccc(CC2SC(=O)NC2=O)cc1 (configuration not stated)	MEP2 TOR yeast 416[may fluoresce violet], CIT2 TOR yeast inconclusive, AGP1-GFP MLPCN inconclusive
CCN(CC)S(=O)(=O)c1ccc(NC(=O)CNC2CCCCC2)cc1	none
C#CCOc1c(Br)cc(/C=C2/C(=O)ON=C2C)cc1OCC	none
O=C(c1cc2ccccc2oc1=O)N1CCCC1	none
O=C(NCC(c1ccc(F)cc1)N1CCOCC1)c1cc(F)c(F)c(F)c1F (configuration not stated)	CIT2 TOR yeast 171
COC(=O)c1[nH]c2ccc(Br)cc2c1NC(=O)CN1CCN(C2CCCCC2)CC1	RPL19A TOR yeast 17[may fluoresce violet], MEP2 TOR yeast 281[may fluoresce violet], CIT2 TOR yeast inconclusive
Cc1cccc(NC(=O)C2CCCN(S(=O)(=O)c3ccc4c(c3)oc(=O)n4C)C2)c1 (configuration not stated)	RPL19A TOR yeast 45[may fluoresce violet], MEP2 TOR yeast 202[may fluoresce violet], CIT2 TOR yeast inconclusive, AGP1-GFP MLPCN inconclusive
COc1ccc(OCc2nnc(SCC(=O)N3CCCc4ccccc43)n2-c2ccc(C)cc2)cc1	MEP2 TOR yeast 214[may fluoresce violet], CIT2 TOR yeast inconclusive
O=C(Cn1cnc(S(=O)(=O)N2CCCCC2)c1)NCc1ccco1	none
CN1CCN(C(=O)CC2C(=O)NCCN2Cc2ccc(-c3ccccc3)cc2)CC1 (configuration not stated)	MEP2 TOR yeast 259, LAP4 TOR yeast 163
COC(=O)c1cc(NC(=O)CC2CCCC2)cc(C(=O)OC)c1	RPL19A TOR yeast 27[may fluoresce violet], CIT2 TOR yeast inconclusive, AGP1-GFP MLPCN inconclusive
Cc1onc(-c2ccccc2)c1C(=O)NC(=S)NNC(=O)c1ccncc1	none
COc1ccc(Nc2cnn(-c3nc4ccccc4s3)c(=O)c2Cl)cc1	MEP2 TOR yeast 181
O=C(NCc1ccccn1)C1CCN(S(=O)(=O)c2cccs2)CC1	none
O=C(CCc1nc(-c2ccccc2F)no1)Nc1cccnc1	none
CC(C)C1N(C(N)=S)N=CC1(C)C (configuration not stated)	RPL19A TOR yeast 49[may fluoresce violet], MEP2 TOR yeast 664[may fluoresce violet] (no result: CIT2 TOR yeast, LAP4 TOR yeast, AGP1-GFP MLPCN)
Cc1ccc(NC(=O)NNC(=O)C2CC(c3cccs3)=NO2)cc1 (configuration not stated)	CIT2 TOR yeast 150[may fluoresce green]
O=C(COC(=O)c1cc(=O)[nH]c(=O)[nH]1)Nc1ccccc1F	none
Cc1cc(=O)oc2c3c(cc(OCC(=O)NCc4ccccc4)c12)OC(C)(C)CC3	none
CCOCCCN(C)C1CCN(C(=O)c2oc3ccccc3c2NC(=O)c2ccc(F)cc2)CC1	RPL19A TOR yeast 16[may fluoresce violet], CIT2 TOR yeast inconclusive, AGP1-GFP MLPCN inconclusive
c1ccc2c(NCC3CCCO3)nc(N3CCOCC3)nc2c1 (configuration not stated)	RPL19A TOR yeast 21.7[may fluoresce violet], MEP2 TOR yeast 237.3[may fluoresce violet], CIT2 TOR yeast inconclusive, AGP1-GFP MLPCN inconclusive
CC(NC(=O)C12CC3CC(CC(C3)C1)C2)C(=O)NN=Cc1ccc([N+](=O)[O-])o1 (configuration not stated)	none
COc1ccc(OC)c(Nc2nc(-c3cccc([N+](=O)[O-])c3)nc3ccccc23)c1	RPL19A TOR yeast 30[may fluoresce violet], MEP2 TOR yeast 184[may fluoresce violet], CIT2 TOR yeast inconclusive
O=C(CN1CCOCC1)Nc1ccc(Br)cc1	none
O=C1CSC(=S)N1/N=C/c1cc(Br)c(O)c(Br)c1	Efflux pump inh 7.5
